About 2,000 (36%) of roughly 5,500 compounds were called active. About 18% were inconclusive and are not listed. Cut-off read from the data, not from the text of the source: active = normalized growth mostly below about 0.91 (no sharp cut-off); inconclusive = no clear call, values can overlap the other calls; inactive = mostly above about 0.92. Some of the results follow.
Assay: chemical genetic growth profiling, strain panel (AID 1159580);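 note: tested at 20 µM; growth read once vehicle control cultures reached saturation at 30 °C; 1 = growth at the plate median or of vehicle wells; lower values mean less growth of the strain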
Conditions: S. cerevisiae deletion strains, growth OD

Measured: normalized growth

COC(=O)c1c(C)c2c(c(C)c1O)OC(=O)c1c(C)c(Cl)c(O)c(Cl)c1O2
active: locus YJR043C, strain POL32, active compounds read low 0.853 | locus YLR262C, strain YPT6 (second series), active compounds read low 0.855 | locus YLR342W, strain FKS1 (second series), active compounds read low 0.751 | locus YLR418C, strain cdc73, active compounds read low 0.83 | locus YMR307W, strain GAS1, active compounds read low 0.545 | locus YOR270C, strain vph1, active compounds read low 0.715
inactive: locus YJR066W, strain TOR1, active compounds read low 0.878 | locus YKL009W, strain mrt4, active compounds read low 1.01 | locus YKL068W, active compounds read low 1 | locus YKL085W, strain MDH1 (second series), active compounds read low 1.01 | locus YKL085W, strain MDH1, active compounds read low 1.01 | locus YKL160W, strain elf1, active compounds read low 0.956 | locus YKL190W, strain CNB1, active compounds read low 0.957 | locus YKR001C, strain vps1, active compounds read low 0.937 | locus YKR026C, strain gcn3, active compounds read low 0.97 | locus YKR091W, strain srl3, active compounds read low 0.967 | locus YLL001W, strain dnm1, active compounds read low 0.959 | locus YLL026W, active compounds read low 0.975 | locus YLL041C, strain sdh2, active compounds read low 0.964 | locus YLR027C, strain aat2, active compounds read low 0.984 | locus YLR039C, strain RIC1, active compounds read low 0.928 | locus YLR058C, strain SHM2, active compounds read low 0.985 | locus YLR102C, strain apc9, active compounds read low 1.01 | locus YLR113W, strain HOG1, active compounds read low 1.04 | locus YLR221C, strain rsa3, active compounds read low 0.958 | locus YLR258W, strain gsy2, active compounds read low 0.937 | locus YLR262C, strain YPT6, active compounds read low 0.865 | locus YLR268W, strain sec22, active compounds read low 1 | locus YLR320W, strain mms22, active compounds read low 0.932 | locus YLR330W, strain CHS5, active compounds read low 0.987 | locus YLR342W, strain FKS1, active compounds read low 0.971 | locus YLR357W, strain rsc2, active compounds read low 0.922 | locus YLR370C, strain arc18, active compounds read low 0.958 | locus YLR371W, strain rom2, active compounds read low 1.03 | locus YLR384C, strain iki3, active compounds read low 0.983 | locus YML016C, strain PPZ1, active compounds read low 1.01 | locus YML032C, strain rad52, active compounds read low 0.959 | locus YML120C, strain ndi1, active compounds read low 0.957 | locus YML124C, strain tub3, active compounds read low 1.02 | locus YMR058W, strain fet3, active compounds read low 0.95 | locus YMR078C, strain ctf18, active compounds read low 1.01 | locus YMR125W, strain sto1, active compounds read low 0.986 | locus YMR129W, active compounds read low 0.974 | locus YMR205C, strain PFK2, active compounds read low 0.879 | locus YMR223W, strain ubp8, active compounds read low 0.949 | locus YMR231W, strain pep5, active compounds read low 0.954 | locus YNL067W, strain RPL9B, active compounds read low 0.996 | locus YNL071W, strain lat1, active compounds read low 0.932 | locus YNL183C, strain NPR1, active compounds read low 0.931 | locus YNL209W, strain ssb2, active compounds read low 0.991 | locus YNL233W, strain BNI4, active compounds read low 0.916 | locus YNL248C, strain rpa49, active compounds read low 0.954 | locus YNL250W, strain rad50, active compounds read low 1.02 | locus YNL271C, strain bni1, active compounds read low 1 | locus YNL298W, strain CLA4, active compounds read low 1.01 | locus YNL307C, strain MCK1, active compounds read low 0.978 | locus YNL322C, strain KRE1 (second series), active compounds read low 0.976 | locus YNR049C, strain mso1, active compounds read low 0.955 | locus YNR052C, strain pop2, active compounds read low 0.967 | locus YOL012C, strain htz1 1.87 | locus YOL147C, strain pex11, active compounds read low 1 | locus YOR001W, strain rrp6, active compounds read low 0.945 | locus YOR061W, strain CKA2, active compounds read low 0.99 | locus YOR069W, strain VPS5, active compounds read low 1.01 | locus YOR070C, strain gyp1, active compounds read low 0.98 | locus YOR080W, strain dia2, active compounds read low 0.965 | locus YOR083W, strain WHI5, active compounds read low 0.932 | locus YOR106W, strain vam3, active compounds read low 0.877 | locus YOR136W, strain idh2, active compounds read low 0.997 | locus YOR144C, strain elg1, active compounds read low 1.02 | locus YOR184W, strain ser1, active compounds read low 0.874 | locus YOR231W, strain MKK1, active compounds read low 0.972 | locus YOR265W, strain rbl2, active compounds read low 0.962 | locus YOR290C, strain snf2, active compounds read low 0.92 | locus YOR316C, strain cot1, active compounds read low 1 | locus YPL051W, strain arl3, active compounds read low 0.925 | locus YPL078C, strain atp4, active compounds read low 0.964 | locus YPL106C, strain sse1, active compounds read low 0.903 | locus YPL240C, strain hsp82, active compounds read low 0.96 | locus YPL256C, strain CLN2, active compounds read low 0.954 | locus YPR119W, strain clb2, active compounds read low 1 | locus YPR141C, strain kar3, active compounds read low 0.995 | locus YPR163C, strain tif3, active compounds read low 1.02 | locus YPR167C, strain met16, active compounds read low 0.982 | strain wtn01, active compounds read low 1
